Screens: PubChem, National Center for Advancing Translational Sciences (NCATS)
TDP1 cell noCPT: qHTS for Inhibitors of human tyrosyl-DNA phosphodiesterase 1 (TDP1): qHTS in cells in absence of CPT. DT40 Tdp1-/- hTDP1 cells, no CPT, ATP luminescence, 48 h. Potency, µM (series often up to 46.2 µM), for the others: at the top dose activity change, negative = growth inhibition, usual class: inhibitors. hit rate 15% among 420,000. AID 686978, 2013; note: potency is the fitted concentration of half-maximal effect; nearly all actives have a fitted effect of over 55% in size
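Chicken DT40 Tdp1-/- cells stably complemented with human TDP1 were seeded at 400 cells/well with DMSO in place of 20 nM camptothecin. After compound pinning, cells grew at least 48 hr at 37 °C; viability read by CellTiter-Glo luminescence.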
HT1080NT lethal: kills 2HG-producing HT-1080-NT fibrosarcoma cells | AID 686970 | Potency, µM (titrated, usually from 46.1 µM), inactives show at the highest dose activity, negative = less viability, usual class: cytotoxic | hit rate 1.6% among 360,000 | HT-1080-NT fibrosarcoma viability, CellTiter-Glo ATP luminescence, 48 h;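 note: NT is the 2HG producing partner of a matched IDH1 knockdown line; potency is the fitted concentration of half-maximal effect; 0% = DMSO-treated cells and -100% = media-only wells without cells; nearly all actives have a fitted effect of over 55% in size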
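Compounds were tested in concentration-response format on HT-1080-NT cells for 48 hours at 37 degrees C. Cell viability came from CellTiter-Glo luminescence; curves were classified by r2, response magnitude and activity.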
TDP1 cell CPT: growth inhibition of DT40 Tdp1-/-;hTDP1 cells with camptothecin (screen for TDP1 inhibitors); Potency, µM (doses to about 46.2 µM), for inactives: at the top dose activity change, negative = growth inhibition, hits mostly inhibitors; AID 686979; chicken DT40 Tdp1-/-;hTDP1 cells + 20 nM CPT, ATP luminescence, 48 h; hit rate 12% among 420,000; note: potency is the fitted concentration of half-maximal effect; nearly all actives have a fitted effect of over 55% in size
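Cell growth measured by CellTiter-Glo luminescence after a minimum 48 h, 37 C compound exposure with 20 nM CPT in Tdp1-knockout DT40 cells stably expressing hTDP1, seeded 400/well; qHTS titration format.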
IL1B secr inh: inhibitors of inflammasome signaling (IL-1 beta secretion); THP-1 LPS/ATP IL-1B secretion, AlphaLISA, 16 h; stronger effect = lower value; activity change, % at 57.5 µM; hit rate 4.7% among 360,000; AID 743279; in the data active = activity change below about -50%; inconclusive = mostly about -30% to -49%
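Secreted IL-1B measured by AlphaLISA bead assay after 16 h compound exposure of THP-1 cells; compounds (final up to 57.5 uM) added 1 h before LPS (250 ng/mL) and ATP (1.25 mM) stimulation; lower signal means less secretion.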
ELG1 DNA repair: blocks ELG1-dependent DNA repair in HEK293T cells. HEK293T ELG1-luciferase reporter, luminescence, 16 h; DNA damage induced by 5-fluorouridine. Potency, µM (doses to about 46.1 µM), without a hit: at the highest dose activity change, negative = inhibition, hits mostly inhibitors. hit rate 2.3% among 330,000; note: potency is the fitted concentration of half-maximal effect; nearly all actives have a fitted effect of over 55% in size
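In this reporter screen, reduction of luminescence relative to DMSO vehicle indicated activity. Compounds and 5-fluorouridine were added together to 2,000 cells per well, incubated for 16 hr at 37 °C, then developed with ONE-Glo.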
HT1080 IDH1KD tx: kills HT-1080 cells with IDH1 knockdown. Potency, µM (doses to about 46.1 µM), for the others: at the top dose activity, negative = toxicity, actives largely listed as cytotoxic. HT-1080 IDH1 knockdown viability, ATP luminescence, 48 h. hit rate 2% among 360,000;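 note: potency is the fitted concentration of half-maximal effect; 0% = DMSO wells and -100% = cell-free medium wells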
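% activity derives from luminescence (CellTiter-Glo), normalised to DMSO and no-cell wells. HT-1080-IDH1KD cells, 750/well, had 48 h compound exposure at 37 °C.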
The depositor's hits bear a star; ? = inconclusive; . = not tested or not shown; [ ] = another dose, or the depositor's remark. Most compounds without a hit are left out; they make up all but 19% or so of the library. Unless noted, calls come from the whole dose curve; as a rule, active = well fitted curve in the direction sought with a large enough effect; inconclusive = small, poorly fitted or top-dose-only effect, or another doubt; inactive = no such curve, though single readings can be large; an effect the other way counts as inactive or inconclusive. Unless noted, % is set by controls: 0 for no effect and ±100 for the full control effect.

SMILES	TDP1 cell noCPT	HT1080NT lethal	TDP1 cell CPT	IL1B secr inh	ELG1 DNA repair	HT1080 IDH1KD tx
C[C@@H](C[C@@H](O)[C@H](O)C(C)(C)O)[C@@H]1CC[C@]2(C)C3=CC[C@H]4C(C)(C)C(=O)CC[C@]4(C)[C@H]3CC[C@@]12C	6.51µM*	1.0%	7.31µM*	-53.2*	-23.1%	4.1%
COc1ccc(-c2noc(N(c3ccc(F)c(Cl)c3)c3nc(-c4ccc(OC)c(OC)c4)no3)n2)cc1OC	-10.2%	.	1.1%	.	.	.
CCN=C1NN=C(c2c[nH]c3ccccc23)CS1	-24.0%	-24.4%	-13.7%	-105.7*	?	-15.6%
COc1ccc(-n2c(=O)c(CCc3ccccc3)nc3cncnc32)cc1	-3.3%	.	-25.0%	.	.	.
C=CCOc1nc2c(c(=O)n(Cc3ccc(Cl)cc3)c(=O)n2C)n1C	11.6µM*	13.8%	?	-10.7	-22.8%	6.4%
O=C(Cn1nc(Cc2ccncc2)c2ccccc2c1=O)Nc1cccc(C(F)(F)F)c1	23.1µM*	.	?	.	.	.
COc1ccc(OC)c(-c2cc(C(=O)Nc3ccc(C)c(C)c3)no2)c1	18.4µM*	.	?	.	.	.
O=C(Nc1cccc(S(=O)(=O)N2CCCCC2)c1)C1CC(=O)N(c2ccc3c(c2)OCCO3)C1 (stereo unspecified)	-14.1%	5.6%	?	-15.6	-18.8%	-0.9%
Cc1nn(Cc2ccc(Cl)cc2Cl)c(C)c1NC(=O)NC12CC3CC(CC(C3)C1)C2	18.4µM*	-13.9%	20.6µM*	-23.5	?	18.4µM*
CC1CN(C(=O)CNC(=O)Cc2cccc3ccccc23)CC(C)O1 (stereo unspecified)	25.5%	5.4%	-16.9%	9.5	5.3%	2.1%
CC(C)(C(=O)O)c1ccc([C@H](O)CCCN2CCC(C(O)(c3ccccc3)c3ccccc3)CC2)cc1	-10.2%	?	0.0%	20.5	7.8%	7.7%
Clc1ccc(COc2cccc(CNCc3ccncc3)c2)cc1	18.4µM*	-13.7%	?	-15.2	-19.3%	-26.8%
CCC(C(=O)c1ccccc1)P(=O)(NN)c1ccccc1 (stereo unspecified)	-9.6%	-13.7%	-4.7%	15.4	1.4%	-3.9%
CC(C)c1ccc(/C=N/NC(=O)c2ccccc2Cl)cc1	2.91µM*	7.31µM*	4.11µM*	-4.4	?	6.51µM*
CCCCCC(=O)N1C[C@@H](O)[C@H](n2cc(-c3ccc(F)cc3)nn2)C[C@@H]1c1ccccc1	10.3µM*	-17.4%	23.1µM*	-15.1	.	-17.1%
Cc1cc(C)n(CCCNC(=O)C(C)(C)Oc2ccc(Cl)cc2)n1	?	-1.4%	-17.8%	0.0	10.3%	-1.5%
CCn1c(C(=O)N2CCCC(C(=O)N3CCN(c4ccccc4)CC3)C2)cc2sccc21 (stereo unspecified)	23.1µM*	.	?	.	.	.
Cc1ccc(-c2nc3c(Cl)cc(C(F)(F)F)cn3c2Cc2ccccc2)cc1	?	10.1%	?	33.1	.	21.0%
CCN(CC)c1ccc(-n2nc3cc(C)c(NC(=O)c4ccccc4C)cc3n2)c(C)c1	20.6µM*	.	16.4µM*	.	.	.
COc1ccc2[nH]c(=O)c(C(c3nnnn3C3CCCCC3)N3CCN(C)CC3)cc2c1 (stereo unspecified)	7.7%	1.0%	-6.9%	11.5	21.6%	-5.5%
O=C(NCC1COc2ccccc2O1)c1ccccc1 (stereo unspecified)	-5.1%	-2.1%	-20.7%	-9.7	?	-5.8%
COc1ccc(NC(=O)Cn2cnc3sc(C)c(S(=O)(=O)N4CCN(c5ccccc5OC)CC4)c3c2=O)cc1OC	0.4%	.	5.0%	.	.	.
CN1CCn2cnc(C(=O)Nc3ccc(CNC(=O)OC(C)(C)C)cc3)c2C1=O	?	-3.9%	?	-9.9	.	-1.6%
